Experimental data published in PubChem BioAssay (NCATS).
“And” between values parts separate entries of the source, which are not always exact repeats. Equal entries are not always repeated. Inconclusive results are not listed. Values without a mark were called inactive. The source made the active and inactive calls. Unless noted, the call rests on the fitted dose curve; in most records, active means well fitted curve in either direction with a large enough effect (not every such curve was filed as active); inconclusive means small, poorly fitted or top-dose-only effect, or another doubt; inactive means flat fitted curve, though single readings scatter.

Legend:
[1] = AP1 Signaling Pathway (AID 357); details: ME-180 (cervical carcinoma) AP-1-bla reporter, EGF-induced, beta-lactamase ratio, 5 h; further: on the % scale 0 is the no-effect control and ±100 the full control effect
Procedure, shortened: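 AP-1-bla ME-180 cells with beta-lactamase reporter under AP-1 response element, stimulated with EC50 EGF; compounds titrated, 5 hours at 37 degrees Celsius. CCF4 read at 460/530 nm ratio; positive and negative modulators judged by AC50.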

[2] = target: Cytochrome P450 1A2 (Homo sapiens) (UniProt P05177); experiment: p450-cyp1a2 (AID 410; calls by dose curve; further: potency means the concentration at half of the fitted maximal effect;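 on activity change, negative = inhibition: -100% = full effect of reference inhibitor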); details: recombinant CYP1A2, luciferin-ME demethylation, luminescence; series mostly up to 25.6 µM
Procedure, shortened: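 Read-out is luminescence from luciferin produced by CYP1A2 demethylation of Luciferin-ME (100uM, at Km). Detection reagent stopped the 60 min NADPH-dependent reaction; signals were normalized to 57 uM furafylline.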

[3] = NFAT Signaling Pathway (AID 444); details: Jurkat NFAT-bla M1, carbachol, beta-lactamase ratio, 5 h;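 further: carbachol stimulus at about its EC50 of 1 µM final; on the % scale 0 is the no-effect control and ±100 the full control effect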
Procedure, shortened: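 Jurkat cells with NFAT-driven β-lactamase reporter and co-expressed M1 receptor, stimulated with carbachol (final 1 uM, ~EC50), compound titration, 5 h at 37 °C. CCF4 loaded 1 h at RT; 460/530 nm ratio gave %activity and AC50.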

[4] = Cell Viability - BJ (AID 421; calls by dose curve;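 further: potency means the concentration at half of the fitted maximal effect; cells exposed to compound for 40 hours at 37 °C before readout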); details: BJ fibroblast viability, qHTS
Procedure, shortened: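 Cytotoxicity as drop in intracellular ATP (CellTiter-Glo, 20 min RT) after 40 hr compound exposure of BJ fibroblasts at 37 °C. Titrations scaled between DMSO and 100 uM tamoxifen, Hill-fitted for AC50.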

[5] = Cell Viability - Jurkat (AID 426;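 active means dose-dependent loss of cell ATP signal giving a full or clear fitted curve, ranked by lower potency value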;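 further: potency means the concentration at half of the fitted maximal effect; cells exposed to compound for 40 hours at 37 °C before ATP read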); details: qHTS
Procedure, shortened: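 Cytotoxicity was scored as loss of cellular ATP, measured by luciferase-based luminescence, in Jurkat clone E6-1 cells after 40 h compound treatment; tamoxifen and doxorubicin served as positive controls.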

[6] = Cell Viability - Hek293 (AID 427;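 active means compounds whose dose-response curve shows a full or clear partial loss of cell viability, called from curve shape rather than a numeric limit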;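 further: potency means the concentration at half of the fitted maximal effect; cells exposed to compound for 40 hours at 37 °C before reading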); details: qHTS
Procedure, shortened: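 Luminescent ATP content (CellTiter-Glo, 20 min at room temperature) was measured after a 40 hr, 37 °C compound exposure of HEK293 cells. AC50 values came from Hill-equation fits of qHTS concentration-response data normalized to DMSO and 100 uM tamoxifen.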

[7] = Cell Viability - HepG2 (AID 433; calls by dose curve;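 further: potency means the concentration at half of the fitted maximal effect; potency for ATP loss meaning cytotoxicity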); details: qHTS
Procedure, shortened: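 HepG2 hepatocellular carcinoma cells (1500/well) were treated with compounds for 40 h at 37 °C in complete medium; intracellular ATP was read by CellTiter-Glo luminescence. Data were normalized to DMSO and 100 uM tamoxifen, and AC50 came from Hill fits.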

[8] = Cell Viability - MRC5 (AID 434; calls by dose curve;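 further: potency means the concentration at half of the fitted maximal effect; potency reflects cytotoxicity seen as loss of intracellular ATP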); details: MRC5 lung fibroblast viability, qHTS
Procedure, shortened: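 ATP luminescence read-out (CellTiter-Glo, 20 min RT) after 40 hr, 37 °C compound exposure of 1500 MRC5 cells/well. Data normalized to DMSO (basal) and 100 uM tamoxifen (100% inhibition); AC50 from standard Hill equation.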

[9] = Cell Viability - SK-N-SH (AID 435; calls by dose curve;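 further: potency means the concentration at half of the fitted maximal effect; compound exposure lasted 40 h at 37 °C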); details: SK-N-SH neuroblastoma cell viability qHTS
Procedure, shortened: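 SK-N-SH human neuroblastoma cells (1500/well) were exposed to compounds in complete medium for 40 h at 37 °C, and intracellular ATP was then measured by CellTiter-Glo luminescence. AC50 was taken from Hill fits, normalized to DMSO and 100 uM tamoxifen.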

Sequence of Cytochrome P450 1A2 (Homo sapiens) (P05177 whole entry, looked up): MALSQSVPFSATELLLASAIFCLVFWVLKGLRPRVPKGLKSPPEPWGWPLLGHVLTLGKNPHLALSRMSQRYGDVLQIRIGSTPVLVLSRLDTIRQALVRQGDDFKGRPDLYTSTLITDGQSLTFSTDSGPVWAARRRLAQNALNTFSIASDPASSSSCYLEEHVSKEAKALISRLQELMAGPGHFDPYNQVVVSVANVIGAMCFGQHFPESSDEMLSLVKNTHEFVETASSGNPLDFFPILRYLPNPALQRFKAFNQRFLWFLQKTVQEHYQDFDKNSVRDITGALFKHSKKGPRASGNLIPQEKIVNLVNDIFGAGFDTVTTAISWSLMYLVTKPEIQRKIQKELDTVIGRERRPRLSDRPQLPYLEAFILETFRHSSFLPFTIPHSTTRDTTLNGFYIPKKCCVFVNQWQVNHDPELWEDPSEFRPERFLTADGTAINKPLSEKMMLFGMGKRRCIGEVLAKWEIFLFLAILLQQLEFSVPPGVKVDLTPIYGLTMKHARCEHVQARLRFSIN

Question: What does the source list for `c1ccc2c(CC3=NCCN3)cccc2c1`?
Answer: activity change, negative = inhibition ([1]; at 17.2 µM (top of the series)): 14% and 7.7%; Potency [2]: inactive; activity change, negative = inhibition ([3]; at 17.2 µM (top of the series)): -19.1%

Question: With `Nc1cc(=O)[nH]c(N)n1` as the compound, how does the activity change, negative = inhibition ([1]; at 38 µM (top of the series)) read?
Answer: Its activity change, negative = inhibition is -5.58%.

Question: What about the Potency [2] of the same compound?
Answer: The Potency was “inactive”.

Question: And the activity change, negative = inhibition ([3]; at 38 µM (top of the series))?
Answer: Its activity change, negative = inhibition is -0.946%.

Question: With `COc1ccc(Cl)cc1C(=O)NCCc1ccc(S(=O)(=O)NC(=O)NC2CCCCC2)cc1` as the compound, how does the activity change, negative = inhibition ([1]; at 17.2 µM (top of the series)) read?
Answer: Its activity change, negative = inhibition is -12.3% and -19.5%.

Question: What about the activity change, negative = inhibition ([1]; at 38 µM (top of the series)) of the same compound?
Answer: The activity change, negative = inhibition was -26.7%.

Question: And the Potency [2]?
Answer: Its Potency is “inactive”.

Question: And the activity change, negative = inhibition ([3]; at 17.2 µM (top of the series))?
Answer: Its activity change, negative = inhibition is -3.12% and -29.5%.

Question: And the activity change, negative = inhibition ([3]; at 38 µM (top of the series))?
Answer: Its activity change, negative = inhibition is 0.0491%.

Question: Which activity change, negative = inhibition ([1]; at 38 µM (top of the series)) does the source give for `CC1=C(CC(=O)O)c2cc(F)ccc2/C1=C\c1ccc(S(C)(=O)=O)cc1` here?
Answer: The activity change, negative = inhibition was 11.6%.

Question: What about the Potency [2] of the same compound?
Answer: The Potency was 12.6 µM (active).

Question: And the activity change, negative = inhibition ([3]; at 38 µM (top of the series))?
Answer: Its activity change, negative = inhibition is 13.8%.

Question: For `NC1CCN(c2cccc(Cl)n2)CC1`, which activity change, negative = inhibition ([1]; at 38 µM (top of the series)) is on record?
Answer: The activity change, negative = inhibition was 2.98%.

Question: And the Potency [2]?
Answer: The Potency was 20 µM (active) and 15.8 µM (active).

Question: What about the activity change, negative = inhibition ([3]; at 38 µM (top of the series)) of the same compound?
Answer: Its activity change, negative = inhibition is -6.65%.

Question: For `OCCN1CCN(CCCN2c3ccccc3Sc3ccc(Cl)cc32)CC1`, which activity change, negative = inhibition ([1]; at 17.2 µM (top of the series)) is on record?
Answer: Its activity change, negative = inhibition is 25.4% and 10.4%.

Question: And the activity change, negative = inhibition ([1]; at 38 µM (top of the series))?
Answer: The activity change, negative = inhibition was 7.4%.

Question: With `Nc1ccc(S(=O)(=O)Nc2ccc(Cl)nn2)cc1` as the compound, how does the activity change, negative = inhibition ([1]; at 17.2 µM (top of the series)) read?
Answer: Its activity change, negative = inhibition is 7.06%.

Question: And the Potency [2]?
Answer: The Potency was “inactive”.

Question: And the activity change, negative = inhibition ([3]; at 17.2 µM (top of the series))?
Answer: Its activity change, negative = inhibition is 9.43%.

Question: For `C#CCN(C)Cc1ccccc1`, which activity change, negative = inhibition ([1]; at 17.2 µM (top of the series)) is on record?
Answer: Its activity change, negative = inhibition is -4.72% and 6.12%.

Question: What about the activity change, negative = inhibition ([1]; at 38 µM (top of the series)) of the same compound?
Answer: The activity change, negative = inhibition was 1.9%.

Question: What about the Potency [2] of the same compound?
Answer: Its Potency is “inactive”.

Question: And the activity change, negative = inhibition ([3]; at 17.2 µM (top of the series))?
Answer: Its activity change, negative = inhibition is 4.68% and -0.725%.

Question: What about the activity change, negative = inhibition ([3]; at 38 µM (top of the series)) of the same compound?
Answer: Its activity change, negative = inhibition is 4.11%.

Question: With `CN(C)CCOC(C)(c1ccccc1)c1ccccn1` (stereo not given) as the compound, how does the activity change, negative = inhibition ([1]; at 17.2 µM (top of the series)) read?
Answer: The activity change, negative = inhibition was 4.21%.

Question: For `Nc1ccc(S(=O)(=O)NC(=O)c2ccccc2)cc1`, which activity change, negative = inhibition ([1]; at 17.2 µM (top of the series)) is on record?
Answer: Its activity change, negative = inhibition is 13.8% and 7.16%.

Question: What about the Potency [2] of the same compound?
Answer: Its Potency is “inactive”.

Question: And the activity change, negative = inhibition ([3]; at 17.2 µM (top of the series))?
Answer: The activity change, negative = inhibition was 7.31% and -26.1%.

Question: For `CCCCOc1cc(C(=O)OCCN(CC)CC)ccc1N`, which activity change, negative = inhibition ([1]; at 17.2 µM (top of the series)) is on record?
Answer: The activity change, negative = inhibition was -0.742%.

Question: Which activity change, negative = inhibition ([1]; at 17.2 µM (top of the series)) does the source give for `CCCCOC(=O)c1ccc(O)cc1` here?
Answer: The activity change, negative = inhibition was -21.4%.

Question: And the Potency [2]?
Answer: Its Potency is 0.0794 µM (active).

Question: And the Potency [4]?
Answer: The Potency was > 92 µM.

Question: What about the Potency [5] of the same compound?
Answer: Its Potency is > 92 µM.

Question: What about the Potency [6] of the same compound?
Answer: The Potency was > 92 µM.

Question: What about the Potency [7] of the same compound?
Answer: Its Potency is > 92 µM.

Question: What about the Potency [8] of the same compound?
Answer: Its Potency is > 92 µM.

Question: What about the Potency [9] of the same compound?
Answer: The Potency was > 92 µM.

Question: What about the activity change, negative = inhibition ([3]; at 17.2 µM (top of the series)) of the same compound?
Answer: The activity change, negative = inhibition was -15%.

Question: Which activity change, negative = inhibition ([1]; at 17.2 µM (top of the series)) does the source give for `CCN(CC)CCOC(=O)C1(C2CCCCC2)CCCCC1` here?
Answer: The activity change, negative = inhibition was 21%.

Question: And the activity change, negative = inhibition ([1]; at 38 µM (top of the series))?
Answer: Its activity change, negative = inhibition is 20.8%.

Question: What about the activity change, negative = inhibition ([3]; at 17.2 µM (top of the series)) of the same compound?
Answer: Its activity change, negative = inhibition is -68.8% (active).

Question: And the activity change, negative = inhibition ([3]; at 38 µM (top of the series))?
Answer: The activity change, negative = inhibition was -63.7% (active).
